Test [1] in a line: qHTS of pediatric cancer cell lines to identify multiple opportunities for drug repurposing: Primary screen for BT-37 cells (AID 1347094). In outline: (§1)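 CRCs from 8- or 11-point titrations (lowest final 0.59 nM NPC, 0.78 nM MIPE). Cell viability: CellTiter-Glo after 48 h incubation, 15 min room-temperature development, luminescence imaging.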
In general terms: In qHTS, concentration-response curves come from the screen itself.

Test [2] can be described thus: qHTS of pediatric cancer cell lines to identify multiple opportunities for drug repurposing: Primary screen for NB-EBc1 cells (AID 1347095). In outline:
as §1

Test [3] can be described thus: qHTS of pediatric cancer cell lines to identify multiple opportunities for drug repurposing: Primary screen for U-2 OS cells (AID 1347096). Also: nearly all actives have a fitted effect of over 50% in size. The method in brief:
(§2)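 Viability after 48 h compound treatment at 37C, 500-1,000 cells/well, read as ATP luminescence with CellTiter-Glo. Primary screens used 11-point (MIPE, 0.78 nM-46 µM) or 8-point (NPC, 0.59 nM-46 µM) final concentrations; follow-up screens used 11-point dilutions.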

The nature of test [4]: qHTS of pediatric cancer cell lines to identify multiple opportunities for drug repurposing: Primary screen for SK-N-SH cells (AID 1347098). Also: nearly all actives have a fitted effect of over 65% in size. The method in brief:
(§3)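 Cells (500-1,000/well) rested 5 h, then received compounds for 48 h; metabolically active cells were measured by CellTiter-Glo luminescence. Final concentrations spanned up to 46 µM (MIPE, 11-point) or 0.59 nM-46 µM (NPC, 8-point) in primary screens, 11-point in follow-ups.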

Test [5] in a line: qHTS of pediatric cancer cell lines to identify multiple opportunities for drug repurposing: Primary screen for NB1643 cells (AID 1347099). Also: nearly all actives have a fitted effect of over 50% in size. In outline:
as §1

Test [6] is described as follows: qHTS of pediatric cancer cell lines to identify multiple opportunities for drug repurposing: Primary screen for LAN-5 cells (AID 1347100). In outline: as §2
A short description of test [7]: qHTS of pediatric cancer cell lines to identify multiple opportunities for drug repurposing: Primary screen for BT-12 cells (AID 1347101). Also: nearly all actives have a fitted effect of over 25% in size. The method in brief:
as §3

A short description of test [8]: qHTS of pediatric cancer cell lines to identify multiple opportunities for drug repurposing: Primary screen for Rh18 cells (AID 1347102). Also: nearly all actives have a fitted effect of over 65% in size. The method in brief:
as §2

Test [9] in a line: qHTS of pediatric cancer cell lines to identify multiple opportunities for drug repurposing: Primary screen for Saos-2 cells (AID 1347097). Also: nearly all actives have a fitted effect of over 40% in size. The method in brief:
as §1

Test [10] is described as follows: qHTS of pediatric cancer cell lines to identify multiple opportunities for drug repurposing: Primary screen for OHS-50 cells (AID 1347103). Also: nearly all actives have a fitted effect of over 40% in size. The method in brief: as §3

“And” between values parts separate entries of the source, which are not always exact repeats. Identical values can stand only once. Records with an inconclusive call do not appear. The source made the active and inactive calls. Calls follow the shape of the dose curve; as a rule, active = well fitted curve in the direction sought with a large enough effect; inconclusive = small, poorly fitted or top-dose-only effect, or another doubt; inactive = no such curve, though single readings can be large; an effect the other way counts as inactive or inconclusive.
Potency is read from the fitted curve at half-maximal effect.

For `COc1c2c(cc3c1OCO3)CCN(C)C2`, the Potency result in test [1], in test [2], in test [3], in test [4], in test [5] and in test [6] was “inactive” each time. The Potency result in test [7] and in [8] was “inactive” in each case.

`C[C@]12CC[C@@H]3c4ccc(OC(=O)N(CCCl)CCCl)cc4CC[C@H]3[C@@H]1CC[C@@H]2O`: the Potency entry in test [1], in test [3], in test [4], in test [5], in test [6] and in test [7] was “inactive” each time. Also, in [8], the Potency entry is “inactive”.

As for `O=C(O)CCCc1ccc(N(CCCl)CCCl)cc1`, the Potency in [2] is 11.9 µM (active) and 1.05 µM (active); in test [6] it was 9440 nM (active). Moreover, the Potency result in [3], in test [9], in test [4], in [5], in test [7] and in test [8] was “inactive” in each case.

`CCCN(CCC)C(=O)Cc1c(-c2ccc(Cl)cc2)nc2ccc(Cl)cn12`: the Potency entry in test [1], in test [2], in test [3], in test [9], in test [4] and in test [6] was “inactive” throughout. For the same compound, the Potency entry in test [8] was “inactive”.

With `NNc1ccccc1`, the Potency entry in test [1], in test [2], in test [3], in test [9], in [4] and in test [5] was “inactive” throughout. For the same compound, the Potency entry in test [7], in test [8] and in test [10] was “inactive” throughout.

As to `C[C@]12Cc3cn[nH]c3C[C@@H]1CC[C@@H]1[C@@H]2CC[C@@]2(C)[C@H]1CC[C@]2(C)O`, the Potency result in test [1], in test [7] and in test [8] was “inactive” each time. In addition, the Potency in [9] is 26600 nM (active).

For the compound `CCCCCCC(=O)CCCCCC/C=C/C[C@@H](O)[C@H](O)[C@@](N)(CO)C(=O)O`, the Potency result in test [1], in test [2], in test [3], in test [4], in test [5] and in test [6] was “inactive” in each case. Moreover, the Potency result in [7] and in [8] was “inactive” in each case.

Take `C[C@]12CCC(=O)C=C1CC[C@@H]1[C@@H]2CC[C@@]2(C)[C@H]1CC[C@]2(C)O`: the Potency result in test [1], in [3], in test [4], in [5], in [6] and in test [8] was “inactive” in each case.

Consider `COc1cccc2c1C(=O)c1c(O)c3c(c(O)c1C2=O)C[C@@](O)(C(=O)CO)CC3OC1CC(N2CCOC(OC)C2)C(O)C(C)O1` (stereo not given in full), for which the Potency in test [1] was 27.6 nM (active); in test [3], 266 nM (active); in [4], 21.7 nM (active); in [5] it was 26.6 nM (active); in test [7] it was 69.2 nM (active); in test [8] it was 59.6 nM (active). Besides, in test [10], the Potency is 34.7 nM (active).

On to `CN1CCC(O)(c2ccc(F)cc2)C(C(=O)c2ccc(F)cc2)C1` (stereo not given), for which the Potency result in test [1], in test [2], in [3], in [9], in [5] and in test [6] was “inactive” in each case. Further, the Potency result in test [7], in [8] and in test [10] was “inactive” in each case.

In the case of `CC(C)=CC1C(C(=O)OCN2C(=O)C3=C(CCCC3)C2=O)C1(C)C` (stereo not given), the Potency result in test [1], in test [3], in test [8] and in [10] was “inactive” in each case.

For `CCOP(=S)(OCC)Oc1ccc2c(C)c(Cl)c(=O)oc2c1`, the Potency entry in test [1], in test [3], in test [9], in test [5], in test [7] and in test [8] was “inactive” each time. Besides, the Potency result in [10] is “inactive”.

`CCCCCCCCCC(=O)O[C@H]1CC[C@H]2[C@@H]3CCC4=CC(=O)CC[C@@H]4[C@H]3CC[C@]12C`: the Potency result in [1], in [2], in test [3], in test [9], in test [5] and in test [6] was “inactive” in each case. In addition, the Potency result in test [7], in test [8] and in test [10] was “inactive” in each case.

With `CC(C)(C)NCC(O)c1ccccc1Cl` (stereo not given), the Potency entry in test [1], in [2], in [3], in test [9], in test [5] and in [6] was “inactive” throughout. Moreover, the Potency result in test [7], in test [8] and in test [10] was “inactive” in each case.

Regarding `O=C(Nc1ccc(Br)cc1)c1cc(Br)cc(Br)c1O`, the Potency is 34400 nM (active) in test [4], 9440 nM (active) in test [5], 27600 nM (active) in test [7] and 21900 nM (active) in test [10]. Moreover, in test [8], the Potency entry was “inactive”.

On to `CCN[C@H](C)Cc1cccc(C(F)(F)F)c1`, for which the Potency result in test [1], in [2], in test [3], in [9], in test [5] and in test [6] was “inactive” in each case. Further, the Potency result in test [7], in test [8] and in test [10] was “inactive” throughout.

As to `c1ccc2c(c1)sc1ccccc12`, the Potency entry in test [1], in test [2], in test [3], in test [4], in test [5] and in test [6] was “inactive” in each case. The Potency entry in test [7], in test [8] and in test [10] was “inactive” in each case.

As for `COc1cc(CCN)cc(OC)c1OC`, the Potency result in test [1], in [2], in [3], in [9], in test [5] and in test [6] was “inactive” each time. Moreover, the Potency result in test [7], in test [8] and in [10] was “inactive” each time.

With `CC(C)c1cccc(C(C)C)c1O`, the Potency result in [1], in [2], in [3], in test [9], in [5] and in [6] was “inactive” each time. Moreover, the Potency result in test [8] and in test [10] was “inactive” each time.

As for `C=CCC1(C(C)CC)C(=O)NC(=O)NC1=O` (stereo not given), the Potency result in [1], in test [2], in [3], in [9], in test [5] and in test [6] was “inactive” throughout. The Potency result in [7], in test [8] and in test [10] was “inactive” each time.

For `CC(=O)NC1CCSC1=O` (stereo not given), the Potency entry in test [1], in test [2], in test [3], in test [4], in test [5] and in test [6] was “inactive” in each case. The Potency result in [7], in [8] and in [10] was “inactive” in each case.

The record behind these values is PubChem BioAssay (NCATS).
